According to PubChem BioAssay AID743320 (Broad Institute, 2014):
Entries with a potency or affinity are not part of this list. Active and inactive are the calls of the source.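 The calls were made as follows: active = signal drop whose fitted half-maximal potency is at most twice the top valid dose tested; inconclusive = flat curve inhibiting 30 to 70 percent, or a poor fit; inactive = the rest.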

Target: Endoplasmic reticulum aminopeptidase 2 (Homo sapiens) (UniProt Q6P179)
Test: inhibition of ERAP2 arginine-AMC cleavage – biochemical, fluorescence plate reader, cherry-picked, set 2, selectivity assay for selective ERAP1 modulator project, dose response (AID 743320)
Settings: recombinant ERAP2, Arg-AMC fluorescence, 1 h; series mostly up to 11 µM

Chain of Endoplasmic reticulum aminopeptidase 2 (Homo sapiens) (Q6P179 whole entry, looked up): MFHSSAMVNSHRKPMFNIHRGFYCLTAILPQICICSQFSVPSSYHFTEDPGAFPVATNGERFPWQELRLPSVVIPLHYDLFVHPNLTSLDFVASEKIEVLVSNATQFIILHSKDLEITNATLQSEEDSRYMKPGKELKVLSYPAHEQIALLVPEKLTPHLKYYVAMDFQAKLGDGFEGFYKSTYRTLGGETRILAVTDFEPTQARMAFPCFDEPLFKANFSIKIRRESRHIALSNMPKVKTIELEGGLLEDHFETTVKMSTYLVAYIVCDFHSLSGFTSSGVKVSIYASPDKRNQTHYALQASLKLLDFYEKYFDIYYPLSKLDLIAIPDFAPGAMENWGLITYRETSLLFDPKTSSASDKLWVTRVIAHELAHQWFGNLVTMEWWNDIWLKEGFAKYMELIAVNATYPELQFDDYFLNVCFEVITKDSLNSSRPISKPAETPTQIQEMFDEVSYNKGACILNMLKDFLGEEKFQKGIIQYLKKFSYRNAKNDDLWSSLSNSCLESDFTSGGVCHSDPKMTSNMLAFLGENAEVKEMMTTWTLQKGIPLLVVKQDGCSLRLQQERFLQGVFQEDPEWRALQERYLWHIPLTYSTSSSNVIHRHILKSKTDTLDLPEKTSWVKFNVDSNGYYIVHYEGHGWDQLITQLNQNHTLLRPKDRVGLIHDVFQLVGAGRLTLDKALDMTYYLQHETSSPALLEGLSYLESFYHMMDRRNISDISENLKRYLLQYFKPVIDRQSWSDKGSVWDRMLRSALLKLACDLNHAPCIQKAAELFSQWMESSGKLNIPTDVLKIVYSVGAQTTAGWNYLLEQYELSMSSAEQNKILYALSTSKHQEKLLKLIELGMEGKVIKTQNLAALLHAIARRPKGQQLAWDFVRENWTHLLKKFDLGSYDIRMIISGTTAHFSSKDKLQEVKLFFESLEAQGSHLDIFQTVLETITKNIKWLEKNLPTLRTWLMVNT

SMILES: C[C@H](CO)N1C[C@H](C)[C@H](CN(C)CC2CCCCC2)Oc2c(NC(=O)Nc3ccc4c(c3)OCO4)cccc2C1=O
- outcome: inactive

SMILES: Cc1noc(C)c1S(=O)(=O)Nc1ccc2c(c1)C(=O)N([C@H](C)CO)C[C@@H](C)[C@@H](CN(C)CC1CCCCC1)OCCCC[C@@H](C)O2
- outcome: inactive

SMILES: CCCN(C)C[C@@H]1OCCCC[C@@H](C)Oc2ccc(NS(=O)(=O)c3ccc(F)cc3)cc2C(=O)N([C@H](C)CO)C[C@@H]1C
- outcome: inactive

SMILES: CCn1cc(CN2CCCC(C(=O)Nc3ccc(-c4nc5ccccc5[nH]4)cc3)C2)c(C)n1 (stereo not given)
- outcome: inactive

SMILES: CCCNC(=O)C[C@H]1CC[C@@H]2[C@H](COC[C@H](O)CN2C(=O)Nc2cccc(Cl)c2)O1
- outcome: inactive

SMILES: C[C@H]1CN([C@@H](C)CO)C(=O)c2cccc(NC(=O)Nc3ccc(F)cc3)c2O[C@@H]1CN(C)C(=O)Nc1ccc2c(c1)OCO2
- outcome: inactive

SMILES: O=C(Nc1ccc(C(F)(F)F)cc1)N1[C@@H]2CNC[C@H]1C2c1ccc(-c2ccncc2)cc1 (stereo not given in full)
- outcome: inactive

SMILES: C[C@@H]1CCCCO[C@@H](CN(C)Cc2ccccc2)[C@@H](C)CN([C@H](C)CO)C(=O)c2cc(NS(=O)(=O)c3cccs3)ccc2O1
- outcome: inactive

SMILES: C[C@@H]1CCCCO[C@@H](CN(C)Cc2ccc3c(c2)OCO3)[C@@H](C)CN([C@H](C)CO)C(=O)c2cc(NS(=O)(=O)c3cccs3)ccc2O1
- outcome: inactive

SMILES: C[C@@H]1CCCCO[C@H](CN(C)Cc2ccc(C(=O)O)cc2)[C@@H](C)CN([C@H](C)CO)C(=O)c2cc(NC(=O)Nc3ccc(C(F)(F)F)cc3)ccc2O1
- outcome: inactive

SMILES: COc1ccc(CN(C)C[C@H]2OCCCC[C@@H](C)Oc3ccc(NS(=O)(=O)c4cccs4)cc3C(=O)N([C@@H](C)CO)C[C@H]2C)cc1
- outcome: inactive

SMILES: C[C@@H]1CCCCO[C@@H](CN(C)CC2CC2)[C@@H](C)CN([C@H](C)CO)C(=O)c2cc(NS(=O)(=O)c3ccc(Cl)cc3)ccc2O1
- outcome: inactive

SMILES: Cc1ccc(S(=O)(=O)Nc2ccc3c(c2)C(=O)N([C@@H](C)CO)C[C@H](C)[C@H](CN(C)C)OCCCC[C@@H](C)O3)cc1
- outcome: inactive

SMILES: COc1ccc(NC(=O)Nc2cccc3c2O[C@H](CN(C)Cc2ccc(C(=O)O)cc2)[C@H](C)CN([C@H](C)CO)C3=O)cc1
- outcome: inactive

SMILES: Cc1ccc2nc3c(cc(C(=O)NCc4ccccc4)c(=N)n3CCCn3ccnc3)c(=O)n2c1
- outcome: inactive

SMILES: C[C@@H]1CCCCO[C@@H](CN(C)Cc2ccc3c(c2)OCO3)[C@@H](C)CN([C@@H](C)CO)C(=O)c2cc(NS(=O)(=O)c3ccccc3)ccc2O1
- outcome: inactive

SMILES: CCCN(C)C[C@@H]1OCCCC[C@@H](C)Oc2ccc(NS(=O)(=O)c3ccc(C)cc3)cc2C(=O)N([C@H](C)CO)C[C@@H]1C
- outcome: inactive

SMILES: O=C(O)c1ccccc1NS(=O)(=O)c1cccc(-n2sc3ccccc3c2=O)c1
- outcome: inactive

SMILES: CC(=O)N1CCN(C(=O)C2(NC(=O)Nc3ccc(C)cc3)CCCCC2)CC1
- outcome: inactive

SMILES: C[C@@H]1CCCCO[C@@H](CN(C)C)[C@H](C)CN([C@@H](C)CO)C(=O)c2cc(NC(=O)Nc3ccc(C(F)(F)F)cc3)ccc2O1
- outcome: inactive

SMILES: COc1ccc(NC(=O)Nc2ccc3c(c2)C(=O)N([C@H](C)CO)C[C@@H](C)[C@H](CN(C)Cc2ccc(C(=O)O)cc2)OCCCC[C@@H](C)O3)cc1
- outcome: inactive

SMILES: O=C(O)c1cccc(NC(=O)c2ccccc2NC(=O)c2cccc([N+](=O)[O-])c2)c1
- outcome: inactive

SMILES: O=C(C[C@@H]1CC[C@@H]2[C@H](COC[C@H](O)CN2C(=O)Nc2cccc(Cl)c2)O1)N1CCCCC1
- outcome: inactive

SMILES: CCCN(C)C[C@@H]1OCCCC[C@@H](C)Oc2ccc(NS(=O)(=O)c3ccc(OC)cc3)cc2C(=O)N([C@H](C)CO)C[C@@H]1C
- outcome: inactive

SMILES: CNC[C@H]1OCCCC[C@@H](C)Oc2ccc(NS(=O)(=O)c3ccc(C)cc3)cc2C(=O)N([C@@H](C)CO)C[C@H]1C
- outcome: inactive

SMILES: O=C(C[C@H]1CC[C@H]2[C@@H](COC[C@@H](O)CN2C(=O)Nc2cccc(Cl)c2)O1)N1CCCCC1
- outcome: inactive

SMILES: COc1ccc(CN(C)C[C@@H]2OCCCC[C@@H](C)Oc3ccc(NS(=O)(=O)c4cccs4)cc3C(=O)N([C@H](C)CO)C[C@@H]2C)cc1
- outcome: inactive

SMILES: Cc1noc(C)c1NC(=O)N(C)C[C@@H]1Oc2c(NC(=O)Nc3ccc(F)cc3)cccc2C(=O)N([C@H](C)CO)C[C@@H]1C
- outcome: inactive

SMILES: C[C@@H]1CCCCO[C@@H](CN(C)CC2CCCCC2)[C@H](C)CN([C@@H](C)CO)C(=O)c2cc(NC(=O)Nc3ccccc3)ccc2O1
- outcome: inactive

SMILES: C[C@@H]1CCCCO[C@@H](CN(C)C(=O)CCC(F)(F)F)[C@@H](C)CN([C@@H](C)CO)C(=O)c2cc(NS(=O)(=O)c3ccc(Cl)cc3)ccc2O1
- outcome: inactive
